Screening data from PubChem.
GLP-1R inv ag: qHTS of GLP-1 Receptor Inverse Agonists (Inhibition Mode); actives 1.6% (n = 410,000); Potency, µM (highest dose often 38.3 µM), actives largely listed as inhibitors; AID 624417, 2012; HEK293 GLP-1R CRE-luciferase, luminescence, 24 h; GLP-1R form is constitutively active; note: nearly all actives have a fitted effect of over 55% in size
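HEK293 cells stably co-expressing a cAMP-responsive luciferase reporter and constitutively active GLP-1R were seeded, incubated 12 h, then exposed to compounds for 24 h at 37 C. Luminescence was read 12 min after detection reagent; inverse agonists lower signal.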
PTHR1 agonist: qHTS for PTHR1 Agonists: Primary Screen; Parathyroid hormone/parathyroid hormone-related peptide receptor (Homo sapiens), Q03431; HEK293 GP2 PTHR1 cells, GloSensor cAMP luminescence, 1 h; Potency, µM (highest dose often 115 µM), most hits filed as activators; actives 0.075% (n = 410,000); note: nearly all actives have a fitted effect of over 55% in size
Target sequence (Q03431 whole entry, looked up): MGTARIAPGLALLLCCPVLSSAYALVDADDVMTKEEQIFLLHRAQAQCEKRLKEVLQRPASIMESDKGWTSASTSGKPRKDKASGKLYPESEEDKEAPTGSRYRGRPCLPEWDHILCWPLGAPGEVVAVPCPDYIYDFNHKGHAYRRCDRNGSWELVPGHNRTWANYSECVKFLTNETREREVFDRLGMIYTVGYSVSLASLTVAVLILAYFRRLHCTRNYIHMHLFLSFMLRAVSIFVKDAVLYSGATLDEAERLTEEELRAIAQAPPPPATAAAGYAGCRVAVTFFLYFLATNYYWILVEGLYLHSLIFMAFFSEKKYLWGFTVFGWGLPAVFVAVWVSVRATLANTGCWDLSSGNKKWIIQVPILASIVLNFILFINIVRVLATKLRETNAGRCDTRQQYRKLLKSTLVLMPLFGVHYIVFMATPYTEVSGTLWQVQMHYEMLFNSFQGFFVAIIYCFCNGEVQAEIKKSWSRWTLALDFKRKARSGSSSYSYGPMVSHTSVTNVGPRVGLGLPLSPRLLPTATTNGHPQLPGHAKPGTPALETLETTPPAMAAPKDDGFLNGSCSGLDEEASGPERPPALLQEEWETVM
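HEK-293-derived GP2 cells expressing PTHR1 and a GloSensor cAMP reporter, 3,000/well, plated overnight, given luciferin plus IBMX (each 0.5 mM as added) for 1 h at 37 °C, then compound for 1 h at 37 °C. Luminescence was read after 15 min at room temperature.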
HEK293 tox: qHTS of GLP-1 Receptor Inverse Agonists: Cytotox Screen; actives 0.13% (n = 410,000); Potency, µM (top dose mostly 38.3 µM), usual class: inhibitors; HEK293 cAMP-luciferase reporter cells, luminescence, 24 h;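 note: loss of luciferase light is scored as toxicity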
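Luminescence readout: signal drop marks cytotoxicity. Plated cells grew 12 h at 37 °C, 5% CO2, received 23 nL compound for 24 h, then got luciferase reagent, read after 12 min at RT.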
GLP1R ag: qHTS of GLP-1 Receptor Agonists; Glucagon-like peptide 1 receptor (Homo sapiens), P43220; Potency, µM (series often up to 45.6 µM), actives largely listed as activators; HEK293 GLP-1R CRE-luciferase, luminescence, 4-6 h; cells express a hypersensitive GLP-1R form; actives 0.007% (n = 380,000)
Of the large screens only hits and unclear results are named; the others gave an inactive call; ! = a repeat was not active. This is a sample that favours compounds with a hit; in the whole collection about 1.7% have one here. Calls come from the whole dose curve; as a rule, active = well fitted curve in the direction sought with a large enough effect; inconclusive = small, poorly fitted or top-dose-only effect, or another doubt; inactive = no such curve, though single readings can be large; an effect the other way counts as inactive or inconclusive.

CSCCC1NC(=O)N(CC(=O)Nc2c(Cl)cc(Cl)cc2Cl)C1=O (stereo unspecified)	none
COc1ccc(-c2cc(C)no2)cc1S(=O)(=O)N1CCCN(Cc2ccccc2Cl)C1	GLP-1R inv ag 8.9µM
OC[C@H]1O[C@H](OC/C=C/c2ccccc2)[C@H](O)[C@@H](O)[C@@H]1O	none (no result: GLP-1R inv ag, PTHR1 agonist, HEK293 tox)
CCNc1nc(NC(C)C)nc(SCCOC(=O)c2ccccc2)n1	GLP-1R inv ag 10µM, GLP1R ag inconclusive
CCn1nc(C)cc1C(=O)N1CCc2c([nH]c3ccccc23)C1c1cc(F)ccc1F (stereo unspecified)	GLP-1R inv ag 10µM
Cc1ccc(OCCCSc2nc(-c3ccc(C(C)(C)C)cc3)nc3cc(=O)[nH]n23)cc1C	none (no result: GLP1R ag)
O=C(OCC1CCCO1)c1ccc2c(c1)N(Cc1cccc(Cl)c1)C(=O)c1ccccc1S2(=O)=O (stereo unspecified)	none (no result: GLP1R ag)
Cc1nc(-c2ccc(S(=O)(=O)NCc3ccc(N(C)C)cc3)cc2)co1	none
O=C(NCc1ccccc1Cl)C1CCCN(c2ncnc3onc(-c4ccc(F)cc4)c23)C1 (stereo unspecified)	none (no result: GLP1R ag)
Cc1ccc(S(=O)(=O)Cc2ccc(C(=O)NCCc3ccc(Cl)cc3)o2)cc1	GLP-1R inv ag 10µM
COc1ccc(-n2nc3c(N4CCCC(C(=O)NCc5cccc(F)c5)C4)nnc(C)c3c2C)cc1 (stereo unspecified)	none (no result: GLP1R ag)
CO/N=C/NC(=O)N1OC[C@@H]2COc3ccc4ccccc4c3[C@@H]21	none
CC(C)(S)C(=O)N[C@H](CS)C(=O)O	none (no result: GLP-1R inv ag, PTHR1 agonist, HEK293 tox)
CC(C)(CNC(=O)c1sc2cc(Cl)ccc2c1Cl)N1CCOCC1	GLP-1R inv ag 10µM
Cc1ccccc1OCC(O)Cn1c(=N)n(Cc2ccccc2)c2ccccc21 (stereo unspecified)	GLP-1R inv ag 8.91µM, HEK293 tox inconclusive
Cc1cc(Cl)ccc1NC(=O)CN1C(=O)CSc2ccc(S(=O)(=O)N3CCOCC3)cc21	GLP-1R inv ag 11µM
CCOc1ccc(CC(=O)Nc2c(C(=O)c3ccc(Cl)cc3)oc3ccccc23)cc1OCC	none
Cc1ccc2oc(C(=O)N(Cc3ccccc3)C3CCS(=O)(=O)C3)c(C)c2c1 (stereo unspecified)	GLP-1R inv ag inconclusive
Nc1c(-c2nc(-c3cccs3)no2)nnn1-c1ccc(Cl)cc1	none (no result: GLP1R ag)
COc1ccccc1-c1nc2c(c(SCC(=O)Nc3ccccc3F)n1)Cc1c(CO)cnc(C)c1O2	none (no result: GLP1R ag)
Cc1cc(NC(=O)c2ccccc2-c2ccccc2)ccc1Br	GLP-1R inv ag 10µM
O=C(O)c1ccc(NC(=O)c2cc(S(=O)(=O)N3CCCCC3)c(Cl)cc2Cl)cc1	PTHR1 agonist inconclusive (no result: GLP1R ag)
COc1ccc(N2CCN(C(=O)c3cn(C4CCCCC4)c(=O)c4c3c3ccccc3n4C)CC2)cc1	GLP-1R inv ag inconclusive (no result: GLP1R ag)
COc1cc(C)c(S(=O)(=O)NC2CC(C)(C)NC(C)(C)C2)cc1C	GLP-1R inv ag inconclusive
COc1ccc(-c2cc(C)no2)cc1S(=O)(=O)N1CCN(c2ccccc2F)CC1	GLP-1R inv ag 10µM!
Cc1ccc(NC(=O)c2cc(S(=O)(=O)NCCc3ccc(Cl)cc3)ccc2F)cc1	GLP-1R inv ag 11.2µM (no result: GLP1R ag)
CNC(=S)NNC(=O)CCn1nc(C)c(Br)c1C	none
Cc1cc(C)cc(OCCSc2nc3ccc(NC(=O)c4cccs4)cc3s2)c1	GLP-1R inv ag 10µM (no result: GLP1R ag)
Cc1ccc(N(Cc2ccccc2)C(=O)c2ccc(Cl)c(S(=O)(=O)N3CCOCC3)c2)cc1	GLP-1R inv ag 11.2µM
CN1CCN(c2nc(C#N)cc(-c3ccccc3)n2)CC1	GLP-1R inv ag 13µM
Cc1nn2c(C)c(C(=O)N3CCN(c4ccccc4)CC3)cnc2c1-c1ccccc1	none (no result: GLP1R ag)
O=C(Nc1ccc(F)c(Cl)c1)C1CCCN1S(=O)(=O)c1ccc(F)cc1 (stereo unspecified)	GLP-1R inv ag inconclusive (no result: GLP1R ag)
Cc1nc2ccccc2nc1N1CCCCC1	none
NC(N)=N/N=C(\N=Nc1ccccc1)c1cccc2cccnc12	none
CCOC(=O)N1CCN(S(=O)(=O)c2ccc(C(=O)N(CCN(C)C)c3nc4ccc(Cl)cc4s3)cc2)CC1	GLP-1R inv ag 8.91µM
CCOCCCNC(=O)c1cc(Sc2ccc(C)cc2)nc2ccccc12	GLP-1R inv ag 10µM
O=C(NCc1ccccc1Cl)c1ccc(CS(=O)(=O)c2ccc(Br)cc2)o1	GLP-1R inv ag 10µM (no result: GLP1R ag)
COc1ccc2c(c1)CCc1c(C(=O)Nc3c(C)nn(Cc4ccccc4Cl)c3C)noc1-2	GLP-1R inv ag 10µM (no result: GLP1R ag)
CC(C(=O)Nc1cc(Cl)cc(Cl)c1)N1CCCC1 (stereo unspecified)	GLP-1R inv ag 13µM
Cc1nc2c(sc3nc(N4CCOCC4)c4c(c32)CC(C)(C)OC4)c(-c2ccc(Cl)cc2)c1C(=O)O	GLP-1R inv ag 4.47µM
O=C(CC(=O)Nc1ccccc1F)Nc1ccc2nc3n(c(=O)c2c1)CCCCC3	none (no result: GLP1R ag)
O=C(Nc1cc(Cl)cc(Cl)c1)C(NCC1CCCO1)c1ccccc1 (stereo unspecified)	GLP-1R inv ag 5µM
COc1ccc(C(=O)O/N=C(\N)Cc2ccc(Cl)c(Cl)c2)cc1OC	GLP-1R inv ag inconclusive, PTHR1 agonist inconclusive, HEK293 tox 5.62µM
Cc1cc(SCC(=O)OC/C(O)=C(\C#N)c2nc3ccccc3[nH]2)c(C)cc1Br	GLP-1R inv ag inconclusive, HEK293 tox inconclusive
O=C(c1cnn2ccccc12)N(Cc1ccco1)C1CCCC1	GLP-1R inv ag 3.5µM, HEK293 tox inconclusive
c1csc(-c2nc3c4ccccc4c4ccccc4c3[nH]2)c1	GLP-1R inv ag 5µM
Cc1ccc(CNC(=O)Cn2ccn(-c3ccc(C)c(C)c3)c(=O)c2=O)cc1	none (no result: GLP1R ag)
Cc1occc1C(=O)N1CCN(C(c2ccccc2)c2ccccc2)CC1	GLP-1R inv ag inconclusive
Cc1ccc(CNCC(O)(c2ccccc2)c2ccccc2)cc1	GLP-1R inv ag inconclusive
COC(=O)CCc1nc2cc(Cl)ccc2n(Cc2ccccc2)c1=O	GLP-1R inv ag inconclusive
COCCNC(=O)c1cc2c(-c3ccccc3F)nn(C)c2s1	none
NC(=S)N/N=C/c1ccccc1OC(=O)/C=C/c1ccccc1	GLP-1R inv ag 2.51µM
Cc1cc(C)c2c(c1)c(C)cc1nnc(SCc3ccccc3C#N)n12	none (no result: GLP1R ag)
CCc1ccc(-n2nc(C)c3c(C(=O)N4CCN(c5cccc(Cl)c5)CC4)cc(C)nc32)cc1	none (no result: GLP1R ag)
OCC1(Cc2ccc(Cl)cc2)CCN(Cc2ccc(Oc3ncccn3)cc2)CC1	GLP-1R inv ag 10µM
O=C(N/C=N/OCc1cccc(C(F)(F)F)c1)N1OC[C@@H]2COc3ccc4ccccc4c3[C@@H]21	GLP-1R inv ag 5.6µM
COC(=O)c1ccc(NC(=O)C(C)N2Cc3ccccc3C2=O)cc1 (stereo unspecified)	none (no result: GLP1R ag)
